Source: PubChem BioAssay AID1159580 (chemical genetic matrix, 2015)
Out of some 5,500 compounds screened, about 2,000 (36%) were called active. Not shown: some 18% with an inconclusive outcome. No stated cut-off is given here; in the data, active means normalized growth mostly below about 0.91 (no sharp cut-off); inconclusive means no clear call, values can overlap the other calls; inactive means mostly above about 0.92. The list shows a part of the results.

Test: chemical genetic growth profiling, strain panel (AID 1159580);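 further: tested at 20 µM; growth read once vehicle control cultures reached saturation at 30 °C; 1 = growth at the plate median or of vehicle wells; lower values mean less growth of the strain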
Conditions: S. cerevisiae deletion strains, growth OD

Measured: normalized growth

C[C@H]1O[C@@H](n2cc(F)c(=O)[nH]c2=O)[C@H](O)[C@@H]1O
inactive: locus YAL013W, strain DEP1, hits give low values 1.04 | locus YAL040C, strain CLN3, hits give low values 1 | locus YCL061C, strain MRC1 (second series), hits give low values 1.01 | locus YDR363W, strain ESC2, hits give low values 1.02 | locus YER002W, strain NOP16, hits give low values 1.04 | locus YGR229C, strain SMI1, hits give low values 1.07 | locus YJR075W, strain HOC1, hits give low values 1.01 | locus YMR263W, strain SAP30, hits give low values 1.01 | locus YMR307W, strain GAS1, hits give low values 1 | locus YNL153C, strain GIM3, hits give low values 1.02 | locus YNL175C, strain NOP13, hits give low values 1 | locus YNL197C, strain WHI3, hits give low values 1 | locus YNL224C, strain SQS1, hits give low values 0.984 | locus YNL322C, strain KRE1, hits give low values 1.02 | locus YOR083W, strain WHI5 (second series), hits give low values 1.01 | locus YPL055C, strain LGE1, hits give low values 1.02 | locus YPL241C, strain CIN2, hits give low values 1.01
